The results in this text go back to PubChem BioAssay.

A short description of assay [1]: HIF-2a reporter inhibitor retest, confirmation, luminescence, 786-0 RCC cells (AID 651580;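 active = mean inhibition across four replicates of at least 40 percent at the single tested concentration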). To be noted: HIF-2a luciferase reporter luminescence, overnight, at 18.8 µM, stronger effect = higher value. A general note: Reporter assays use an easily measured gene product as a stand-in for the process of interest.
Assay [2] is described as follows: HIF-1a luciferase reporter signal reduction – MiaPaCa-2 cells, single concentration, counter-screen for HIF-2a inhibitor project, confirmation (AID 651589). To be noted: MiaPaCa-2 HIF-1a luciferase reporter, desferoxamine, overnight; at 18.8 µM; stronger effect = higher value.
Assay [3] can be described thus: inhibitors of PAF-induced NFkB signaling in CF airway cells, dose response, cell-based, uHTS hits, panel, cytotoxicity readout (AID 624344). To be noted: CF bronchial epithelial cells, PAF-induced NFkB reporter inhibition, with PAF, run 1; at 79 µM (top of the series) unless noted.
Assay in assay [4]: as above
To be noted: CF bronchial epithelial cells, PAF-induced NFkB reporter inhibition, with PAF, run 2; at 79 µM (top of the series) unless noted.

For assay [5], the target named is Tumor necrosis factor receptor superfamily member 10B (Homo sapiens) (UniProt O14763). Briefly: caspase-8 TRAIL sensitization, hit retest, confirmation, cell-based, NB7+caspase-8, with/without TRAIL, luminescence panel (AID 651596; in the data active = activity above about 50%). Particulars: NB7 neuroblastoma + caspase-8, TRAIL sensitization, luminescence viability, with TRAIL, mean of runs, at 10 µM, stronger effect = higher value.
Sequence of Tumor necrosis factor receptor superfamily member 10B (Homo sapiens) (O14763 whole entry, looked up): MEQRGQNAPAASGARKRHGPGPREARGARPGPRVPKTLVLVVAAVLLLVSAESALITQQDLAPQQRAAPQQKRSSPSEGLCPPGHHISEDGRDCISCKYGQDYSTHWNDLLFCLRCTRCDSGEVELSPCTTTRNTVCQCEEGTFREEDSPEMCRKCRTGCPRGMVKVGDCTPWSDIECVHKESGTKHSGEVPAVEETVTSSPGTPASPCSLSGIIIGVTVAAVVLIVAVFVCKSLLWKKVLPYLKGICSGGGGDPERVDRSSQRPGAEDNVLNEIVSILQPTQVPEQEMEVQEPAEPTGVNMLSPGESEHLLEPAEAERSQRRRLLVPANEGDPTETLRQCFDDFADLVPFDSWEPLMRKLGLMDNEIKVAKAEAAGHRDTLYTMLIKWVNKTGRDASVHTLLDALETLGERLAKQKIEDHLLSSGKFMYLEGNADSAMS

Assay in assay [6]: as above
To be noted: NB7 neuroblastoma + caspase-8, without TRAIL, luminescence viability, without TRAIL, mean of runs, at 10 µM.

Assay [7] concerns the target Tumor necrosis factor receptor superfamily member 10B (Homo sapiens) (UniProt O14763). Briefly: TRAIL sensitizers in caspase-8 expressing neuroblastoma cells, dose response, NB7 cells plus caspase-8, luminescence, panel (AID 652002). Particulars: NB7 neuroblastoma +caspase-8, TRAIL sensitization, luminescence viability, NB7+Caspase-8, with TRAIL, run 1; at 12.5 µM (top of the series).

The target is the same in assay [8]. The assay is described as above. Particulars: NB7 neuroblastoma +caspase-8, TRAIL sensitization, luminescence viability, NB7+Caspase-8, with TRAIL, run 2; at 12.5 µM (top of the series).
Assay in assay [9]: as above
To be noted: NB7 neuroblastoma +caspase-8, no TRAIL, compound-alone cytotoxicity counter-screen, luminescence viability, NB7+Caspase-8, run 1; at 12.5 µM (top of the series) unless noted. For orientation: The purpose of a counterscreen is to sort out artefacts and off-target activity.

Assay in assay [10]: as above
Particulars: NB7 neuroblastoma +caspase-8, no TRAIL, compound-alone cytotoxicity counter-screen, luminescence viability, NB7+Caspase-8, run 2; at 12.5 µM (top of the series) unless noted.

The list shows a part of the results. Active and inactive are the calls of the source.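 The calls were made as follows, unless noted: active = mean inhibition of the reporter signal across four replicates at the single tested dose of 50% or more; inactive = the rest.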

Usually inhibition stands for the change of the read-out against control, counted positive when it falls.

Consider `O=C(CN1CCN(C2CCS(=O)(=O)C2)CC1)N1N=C(c2ccc(Cl)cc2)CC1c1ccco1` (configuration not stated), for which the inhibition in assay [1] is -11% (inactive); in [2], 74.8% (active).

As for `CC(C)C[C@@H](N)c1nnc(SCC(=O)c2ccc(Cl)cc2)o1`, the values for the inhibition in assay [1] and in assay [2] were 80% (active) and -10.2% (inactive), respectively.

Take `COc1ccc(N(Cc2cc(=O)[nH]c3ccccc23)C(=O)CCl)cc1`: the inhibition turned out to be 92.3% in assay [3] and 88.4% in assay [4]. In addition, the activity in [5] worked out at 99.3%; in [6], 99.5%.

Regarding `Cc1cccc(C(=O)Nc2ccc(CC(=O)O)cc2)c1`, the inhibition in assay [1] is 53% (active); in assay [2], 44.8% (inactive).

In the case of `CCN1CCC(O)(/C=C/c2ccc(C)cc2)C(C(=O)/C=C/c2ccc(C)cc2)C1` (configuration not stated), the inhibition in [1] is 5.88% (inactive); in assay [2], 105% (active).

Consider `COc1ccc(OC)c(N(CCN2C(=O)c3ccccc3C2=O)C(=O)CCl)c1`, for which the inhibition came out at 106% in assay [3] and 101% in assay [4]. Also, the activity was determined as 98.7% in [5] and 97.6% in assay [6].

For the compound `CCOc1cc(/C=C(/C#N)c2ccc(Cl)cc2)cc(Cl)c1OCC(=O)O`, the inhibition in assay [1] is 98.1% (active); in assay [2], 91.2% (active).

For `CCS(=O)(=O)c1ncc(Cl)c(C(=O)Nc2ccccc2OC)n1`, the figures for the inhibition in [3] and in assay [4] were 95.8% and 86%, respectively. The results for the activity in assay [5] and in assay [6] were 98.4% and 99%, respectively.

As to `NC(N)=Nc1nc(-c2ccccc2)c2cc(Cl)ccc2n1`, the inhibition in [1] is 17.8% (inactive); in assay [2], 107% (active).

In the case of `Cc1c(CCC(=O)O)c(=O)oc2cc3occ(-c4ccccc4)c3cc12`, the inhibition in assay [1] was 68.1% (active); in assay [2], 50.7% (active).

Turning to `O=C(NCCC1=CCCCC1)c1coc(=O)c(Br)c1`, the inhibition in assay [3] is 79.7%; in [4], 74.3%. The values for the activity in assay [5] and in assay [6] were 76.4% and 22.7%, respectively.

As for `Cc1coc2c(O)cc3c(c12)OC1(N2CCCCC2)C(=O)NCCCC31` (configuration not stated), the figures for the inhibition in assay [1] and in assay [2] were 1.41% (inactive) and 107% (active), respectively.

On to `CCN(CC)CCCC(C)n1c2nc(=O)[nH]c(=O)c-2nc2cc(Cl)ccc21` (configuration not stated), for which the inhibition in assay [1] is 97.9% (active); in assay [2], 50% (inactive).

Consider `Cc1ccc(NC(=S)NC(NC(=O)Cc2cccc3ccccc23)C(Cl)(Cl)Cl)cc1` (configuration not stated), for which the inhibition in [1] was -32.9% (inactive); in assay [2] it was 98.7% (active).

Take `O=C(Nc1ccccc1)c1nnsc1S(=O)(=O)c1ccc(Cl)cc1`: the inhibition in [1] is 47.1% (active); in assay [2], -5.15% (inactive).

Turning to `O=[N+]([O-])/C=C/c1ccc2c(ccn2Cc2ccccc2)c1`, the results for the inhibition in [1] and in [2] were 45.4% (active) and 104% (active), respectively.

Turning to `Cc1ccc(-c2noc(CNC(=O)c3ccoc3C)n2)cc1`, the inhibition in assay [1] is 0.91% (inactive); in assay [2] it was -16.7% (inactive).

For the compound `CCOC(=O)C1=C(CC)Nc2ccccc2N=C1NC(=O)Nc1ccc(Cl)c(Cl)c1`, the results for the inhibition in assay [3] and in assay [4] were 113% and 103%, respectively. Moreover, the activity in [5] was determined as 63.9%; in [6], 64.3%.

Consider `Cc1cccc(N(Cc2cc(=O)[nH]c3ccccc23)C(=O)CCl)c1`, for which the inhibition turned out to be 95.1% in [3] and 90.7% in assay [4]. In addition, the values for the activity in assay [5] and in [6] were 98.3% and 98.5%, respectively.

Consider `CCOC(=O)c1sc(NC(=O)c2cccc(S(=O)(=O)N3CCc4ccccc43)c2)c(C#N)c1C`, for which the figures for the inhibition in assay [3] and in assay [4] were 79.6% and 80.5%, respectively. Moreover, the activity stood at 53.4% in assay [5] and 41.3% in [6]. Also, the activity, % sensitization in assay [7] was 29.7%; in assay [8], -18%; in assay [9], 1.22%; in [10], -10%.

For the compound `Cc1ccccc1C(CC(=O)c1cccs1)C(C#N)C#N` (configuration not stated), the inhibition in assay [1] was 28.4% (inactive); in assay [2], 100% (active).

As for `COc1ccc(-c2cc(-c3nc4ccccn4c3NCc3ccccc3)ccc2OC)cc1`, the figures for the inhibition in assay [3] and in assay [4] were 105% and 96.6%, respectively. In addition, the activity in [5] is 93.2%; in [6], 88.6%.

On to `COCC(C)n1c(C)cc(C(=O)COc2ccc(C)nc2[N+](=O)[O-])c1C` (configuration not stated), for which the inhibition in assay [1] was 55% (active); in assay [2], 41.4% (inactive).

For `Cn1ncc2c(O/N=C(\N)c3ccc(C(C)(C)C)cc3)ncnc21`, the inhibition in [3] was 101%; in assay [4] it was 112%. The activity came to 98.5% in [5] and 98.8% in assay [6].

With `CCCc1[nH]nc2c1C(C1CC=CCC1)C(C#N)=C(N)O2` (configuration not stated), the results for the inhibition in assay [1] and in assay [2] were 8.58% (inactive) and 39.6% (inactive), respectively.

Take `COc1ccc2[nH]cc(C(=O)CCl)c2c1`: the values for the inhibition in assay [3] and in assay [4] were 96.8% and 99.6%, respectively. Further, the activity turned out to be 99.1% in assay [5] and 99.2% in [6].

Take `Cc1ccc(C(=O)Nc2cccc(C(F)(F)F)c2)cc1NC(=O)c1nccnc1N`: the inhibition in [3] amounted to 75.2%; in assay [4], 76%. The results for the activity in assay [5] and in assay [6] were 50.6% and 39%, respectively.

`COc1cccc2c(C)c(C(=O)O)[nH]c12`: the inhibition in assay [1] was 35.5% (inactive); in assay [2] it was 37.3% (inactive).

Consider `CCCSC(=S)NC1CCS(=O)(=O)C1` (configuration not stated), for which the inhibition was 14.6% (inactive) in assay [1] and 68.5% (active) in assay [2].

In the case of `N#C/C(=C/c1cccc([N+](=O)[O-])c1)c1nnc2n1CCCCC2`, the inhibition in assay [1] was 23.5% (inactive); in [2], 11.7% (inactive).

Consider `CC[C@@H](C)[C@H](NC(=O)CCc1c(C)c2cc3c4c(oc3c(C)c2oc1=O)CCCC4)C(=O)O`, for which the inhibition in [1] was 68.5% (active); in [2], 44.4% (inactive).

Consider `CCOC(=O)C(=Cc1ccccc1OC)C(=O)OCC`, for which the inhibition is 57.5% (active) in [1] and 75.7% (active) in [2].

Take `O=C(COC(=O)c1ccccc1C(=O)c1ccc(Cl)c([N+](=O)[O-])c1)NC1CCCCCC1`: the inhibition is 110% in assay [3] and 99.7% in [4]. For the same compound, the activity was 98.1% in assay [5] and 97.2% in assay [6].

`Clc1ccc(Cn2ncc3c(N4CCN(c5ccccc5)CC4)ncnc32)cc1`: the inhibition in [3] stood at 109%; in assay [4] it was 94.9%. In addition, the activity in assay [5] came to 69.5%; in assay [6] it was 66.8%.

As for `COc1ccc(-c2oc3ncnc(NCCCO)c3c2-c2ccc(OC)cc2)cc1`, the values for the inhibition in assay [1] and in assay [2] were 37.9% (inactive) and 82.4% (active), respectively.

As for `O=Nc1ccc(NO)c2ccccc12`, the inhibition in assay [3] was 77.1% [at 39.5 µM]; in [4], 48.9%. Further, the activity was found to be 79.8% in [5] and 47.2% in assay [6]. For the same compound, the activity, % sensitization was 19% in [7], 40.7% in assay [8], 39.7% in assay [9] and 31.2% in assay [10].

With `Cc1cc(-c2n[nH]c(=S)n2/N=C/C(Br)=C/c2ccccc2)n[nH]1`, the inhibition in assay [1] is 22.8% (inactive); in [2], 105% (active).

In the case of `COc1ccc(C(=O)N/N=C/c2cccnc2)cc1`, the activity in assay [5] was 34.2%; in [6], 40%.
